Data from PubChem BioAssay AID1159580 (chemical genetic matrix, 2015).
Screen size: about 5,500 compounds; about 2,000 (36%) were called active. About 18% were inconclusive and are not listed. Cut-off read from the data, not from the text of the source: active = normalized growth mostly below about 0.91 (no sharp cut-off); inconclusive = no clear call, values can overlap the other calls; inactive = mostly above about 0.92. This is one part of the list.

Assay: chemical genetic growth profiling, strain panel (AID 1159580);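 note: tested at 20 µM; growth read once vehicle control cultures reached saturation at 30 °C; 1 = growth at the plate median or of vehicle wells; lower values mean less growth of the strain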
Details: S. cerevisiae deletion strains, growth OD

Measured: normalized growth

Oc1ccc2c3c1O[C@H]1c4[nH]c5c(c4C[C@@]4(O)[C@@H](C2)N(CC2CC2)CC[C@]314)C[C@@]1(O)[C@H]2Cc3ccc(O)c4c3[C@@]1(CCN2CC1CC1)[C@H]5O4
inactive: locus YAL013W, strain DEP1, hits give low values 0.969 | locus YAL040C, strain CLN3, hits give low values 1 | locus YCL061C, strain MRC1 (second series), hits give low values 0.962 | locus YDR363W, strain ESC2, hits give low values 1.02 | locus YER002W, strain NOP16, hits give low values 0.996 | locus YGR078C, strain PAC10, hits give low values 0.986 | locus YMR263W, strain SAP30, hits give low values 0.982 | locus YMR307W, strain GAS1, hits give low values 1.03 | locus YNL175C, strain NOP13, hits give low values 1 | locus YNL197C, strain WHI3, hits give low values 0.978 | locus YNL224C, strain SQS1, hits give low values 1 | locus YNL322C, strain KRE1, hits give low values 0.958 | locus YOR083W, strain WHI5 (second series), hits give low values 1.01 | locus YPL241C, strain CIN2, hits give low values 0.968
